Results reported in PubChem BioAssay (NCATS).
Several values for one entry are separate records, joined by “and”; a condition that tells them apart may be missing. Equal entries are not always repeated. Results filed as inconclusive are left out. Activity calls are given as the source filed them. Calls follow the shape of the dose curve; as a rule, active = well fitted curve in the direction sought with a large enough effect; inconclusive = small, poorly fitted or top-dose-only effect, or another doubt; inactive = no such curve, though single readings can be large; an effect the other way counts as inactive or inconclusive. Numbered stars: 1 amine (or outer) side, 2 acyl side, 3 side chain; on linkers, the order of the positions; unused ones are H or OH. Square brackets hold non-standard residues; d marks the D form. Peptide text beside a SMILES is read from it. X10 = O=C(C(CC(O)CO)O[*:1])[*:2]; NMeV = CN[CH](C(=O)O)C(C)C; NMeA = CN[CH](C)C(=O)O; βAla = NCCC(=O)O

Experiments:
[1] = target: Cellular tumor antigen p53 (Homo sapiens) (UniProt P04637); assay: Primary qHTS for small molecule compounds that upregulate eGFP-tagged delta133p53alpha (in N-terminal) cells. (AID 2060322); conditions: NCI-H358 eGFP-delta133p53alpha fluorescence, 24 h; activation: active compounds read high;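 also: 0% = DMSO vehicle and 100% = reference activator; nearly all actives have a fitted effect of over 75% in size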
Sequence of Cellular tumor antigen p53 (Homo sapiens) (P04637 whole entry, looked up): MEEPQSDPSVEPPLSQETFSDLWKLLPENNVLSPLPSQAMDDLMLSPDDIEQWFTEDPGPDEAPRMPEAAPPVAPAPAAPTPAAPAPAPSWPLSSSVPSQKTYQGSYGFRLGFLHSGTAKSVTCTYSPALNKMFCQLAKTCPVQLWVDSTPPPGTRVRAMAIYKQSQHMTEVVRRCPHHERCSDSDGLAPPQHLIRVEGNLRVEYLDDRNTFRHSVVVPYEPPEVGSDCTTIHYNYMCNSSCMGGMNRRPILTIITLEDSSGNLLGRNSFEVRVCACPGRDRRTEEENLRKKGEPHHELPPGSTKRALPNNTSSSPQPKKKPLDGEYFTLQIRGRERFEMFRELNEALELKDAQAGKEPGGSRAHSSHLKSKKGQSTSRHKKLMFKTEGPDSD
Method in brief: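 NCI-H358 cells pre-induced 24 h with 10 ng/ml doxycycline to express N-terminal eGFP-delta133p53alpha, then dosed 24 h at 37C without doxycycline; fixed, Hoechst-stained, GFP intensity by laser scanning cytometry, normalized to DMSO (0%) and 57.5 uM 5-azacytidine (100%).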

[2] = target: Aldehyde dehydrogenase, mitochondrial (Homo sapiens) (UniProt P05091); assay: qHTS for Inhibitors of the Aldehyde Dehydrogenase Family (ALDH2) Primary screen (AID 2061308); conditions: ALDH2 enzyme inhibition qHTS, 1536-well; series mostly up to 56 µM;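 also: plate controls were vehicle for no effect and reference inhibitor for full effect; nearly all actives have a fitted effect of over 55% in size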
[3] = target: Retinaldehyde dehydrogenase 3 (Homo sapiens) (UniProt P47895); assay: qHTS for Inhibitors of the Aldehyde Dehydrogenase Family (ALDH1A3) Primary screen (AID 2061315); conditions: ALDH inhibition qHTS; series mostly up to 56 µM;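 also: plate controls were DMSO vehicle for no effect and reference inhibitor for full effect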

CCC(C)C1NC(=O)C2CCCN2C(=O)C(CC(O)CO)OC(=O)CCNC(=O)C(C)N(C)C(=O)C(C(C)C)N(C)C1=O (stereo unspecified) (cyclo([X10]PI[NMeV][NMeA][βAla]); configuration not given here)
inactive: activation [1] -16% | Potency [2] | Potency [3]

CC(C)C1(O)C=C2C(=O)CC3C(C)(C(=O)O)CCCC3(C)C2CC1 (stereo unspecified)
inactive: activation [1] -12.2% | Potency [2] | Potency [3]

NC(=O)NCCCC(NC(=O)Cc1ccccc1)C(=O)O (stereo unspecified)
inactive: activation [1] -1.79% | Potency [2] | Potency [3]

CC1(C)COC(=O)[C@@H]1O[C@@H]1O[C@H](CO)[C@@H](O)[C@H](O)[C@H]1O
inactive: activation [1] -11.6% | Potency [2] | Potency [3]

O=C(O)CCc1cc2ccoc2cc1O[C@@H]1O[C@H](CO[C@@H]2OC[C@](O)(CO)[C@H]2O)[C@@H](O)[C@H](O)[C@H]1O
inactive: activation [1] -11.5% | Potency [2] | Potency [3]

COc1ccc(OC2OC(CO[C@@H]3O[C@@H](C)[C@H](O)[C@@H](O)[C@H]3O)C(O)C(O)C2O)cc1OC (stereo partly specified)
inactive: activation [1] 8.4% | Potency [2] | Potency [3]

COC(=O)C1=CO[C@@H](O[C@@H]2O[C@H](CO)[C@@H](O)[C@H](O)[C@H]2O)[C@@H]2[C@@H](CO)[C@@H](O)C(O)[C@H]12 (stereo partly specified)
inactive: activation [1] -1.79% | Potency [2] | Potency [3]

CC(=O)OC[C@@]12C(=O)C[C@@H](C)[C@]3(C[C@@H](c4ccoc4)OC3=O)[C@H]1CC[C@H](OC(C)=O)[C@]21CO1
inactive: activation [1] 27.5% | Potency [2] | Potency [3]

C=C(C)[C@@H](C)[C@H]1O[C@]23C[C@]4(CO2)C(CCC2[C@@]5(C)CC[C@H](O[C@@H]6OC[C@H](O)[C@H](O[C@@H]7O[C@H](CO)[C@@H](O)[C@H](O)[C@H]7O)[C@H]6O[C@@H]6O[C@@H](CO)[C@H](O)[C@H]6O)C(C)(C)C5CC[C@]24C)C3[C@@](C)(O)[C@@H]1OC(C)=O (stereo partly specified)
inactive: activation [1] -7.63% | Potency [2] | Potency [3]

C[C@@H](c1nc(-c2ccc(C#N)cc2)cs1)[C@](O)(Cn1cncn1)c1cc(F)ccc1F
inactive: activation [1] -2.33% | Potency [2] | Potency [3]

C=CCc1ccc(O[C@@H]2O[C@H](CO)[C@@H](O)[C@H](O)[C@H]2O)c(O[C@@H]2O[C@H](CO)[C@@H](O)[C@H](O)[C@H]2O)c1
inactive: activation [1] -13.7% | Potency [2] | Potency [3]

CN(CC1COCCO1)S(=O)(=O)Nc1ccc2ccc3ncc(-c4cnn(C)c4)cc3c(=O)c2c1 (stereo unspecified)
inactive: activation [1] 0.893% | Potency [2] | Potency [3]

O=C1NC(Cc2c[nH]c3ccccc23)C(=O)NC1Cc1c[nH]c2ccccc12 (stereo unspecified)
inactive: activation [1] 14.5% | Potency [2] | Potency [3]

Cc1cc(O)cc2c1O[C@](C)(CCC[C@H](C)CCC[C@H](C)CCCC(C)C)CC2
inactive: activation [1] -16.4% | Potency [2] | Potency [3]

C=C(C(=O)O)C1CCC2(C)CCCC(C)(O)C2C1 (stereo unspecified)
inactive: activation [1] -5.36% | Potency [2] | Potency [3]

COc1c2c(c(C)c3c1C(=O)OC3)O[C@@]1(C)CCC3(C(C)(C)O)OC(=O)CC[C@]3(C)[C@H]1C2 (stereo partly specified)
inactive: activation [1] 4.58% | Potency [2] | Potency [3]

C[C@]1(CO)CN(c2cc(C(=O)Nc3ccc4c(c3)-c3c(c(C(N)=O)nn3-c3ccc(F)cc3)CC4)c(Cl)cn2)C[C@@]1(C)CO
inactive: activation [1] 21.4% | Potency [2] | Potency [3]

CC(=O)O[C@H]1[C@H](O[C@H]2CC[C@]34C[C@]35CC[C@]3(C)[C@@H]([C@@]6(C)CC[C@@H](C(C)(C)O)O6)[C@@H](O)C[C@@]3(C)[C@@H]5C[C@H](O[C@@H]3O[C@H](CO)[C@@H](O)[C@H](O)[C@H]3O)[C@H]4C2(C)C)OC[C@@H](OC(C)=O)[C@@H]1O
inactive: activation [1] -7.67% | Potency [2] | Potency [3]

OC(CN1CCN(c2cccc(Cl)c2)CC1)C(c1ccccc1)c1ccccc1 (stereo unspecified)
inactive: activation [1] -15.1% and 17% | Potency [2] | Potency [3]

C=C1CCC2C(C)(C)CC(=O)CC2(C)C1CCC(C)CCOC(C)=O (stereo unspecified)
inactive: activation [1] -5.34% | Potency [2] | Potency [3]

CN1CCN(C(=O)c2cc3cc(Cl)ccc3[nH]2)CC1
inactive: activation [1] -0.893% | Potency [2] | Potency [3]

CC1(C)C2CCC(CO[C@@H]3O[C@H](CO[C@@H]4OC[C@](O)(CO)[C@H]4O)[C@@H](O)[C@H](O)[C@H]3O)C1C2 (stereo partly specified)
inactive: activation [1] -5.34% | Potency [2] | Potency [3]
